# Data published in PubChem BioAssay (NCI).
# This is part of a sample that, as a whole, favours compounds with a hit. Of some 79,000 tested, about 15% had one in any assay. A number with no mark means an inactive call. Activity calls are given as the source filed them. Rule as the data show it: active = growth inhibition above about 70%; inactive = the rest.
# Tests used:
# [1] = NCI Yeast Anticancer Drug Screen. Data for the rad50 strain (AID 155);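 also: 0% = growth of vehicle-only cultures of the same strain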; conditions: S. cerevisiae rad50 strain growth inhibition, hits give high values
# In short: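 Inhibition values express reduced yeast growth in compound-treated cultures relative to vehicle-treated controls.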
# [2] = NCI Yeast Anticancer Drug Screen. Data for the mec2-1 strain (AID 157); conditions: S. cerevisiae mec2-1 strain, hits give high values
# In short: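 Compounds were applied to mec2-1 yeast cells. Their growth was then compared with that of vehicle-treated cultures to give growth inhibition.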
# [3] = NCI Yeast Anticancer Drug Screen. Data for the sgs1 mgt1 strain (AID 161);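 also: 0% = growth of cultures given vehicle only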; conditions: S. cerevisiae sgs1 mgt1 strain, hits give high values
# In short: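 Percent growth inhibition was derived by comparing compound-exposed mutant yeast with vehicle-exposed cultures. The strain carries alterations in DNA damage repair.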
# [4] = NCI Yeast Anticancer Drug Screen. Data for the cln2 rad14 strain (AID 165);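 also: 0% = growth equal to vehicle treated cultures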; conditions: S. cerevisiae cln2 rad14 strain, hits give high values
# In short: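 Strain: cln2 rad14 yeast, altered in cell cycle control and DNA damage repair. Read-out: growth inhibition vs vehicle.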
# [5] = NCI Yeast Anticancer Drug Screen. Data for the bub3 strain (AID 167); conditions: S. cerevisiae bub3 mutant strain, hits give high values
# In short: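 Steps: expose the mutant yeast strain to compound; grow alongside vehicle-treated cultures; measure growth; express inhibition against the vehicle cultures.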
# [6] = NCI Yeast Anticancer Drug Screen. Data for the mlh1 rad18 strain (AID 175); conditions: S. cerevisiae mlh1 rad18 strain growth inhibition, hits give high values
# In short: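 A repair-deficient yeast strain is exposed to test compound, and growth is scored relative to vehicle-treated controls.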
# [7] = at 5.0 µM (retest, dose inferred, filed as 0.5)
# [8] = at 50.0 µM (retest, dose inferred, filed as 5.0)
Compound,"growth inhibition [1, 7]","growth inhibition [1, 8]",growth inhibition ([1]; at 50.0 µM),"growth inhibition [2, 7]","growth inhibition [2, 8]",growth inhibition ([2]; at 50.0 µM),"growth inhibition [3, 7]","growth inhibition [3, 8]",growth inhibition ([3]; at 50.0 µM),"growth inhibition [4, 7]","growth inhibition [4, 8]",growth inhibition ([4]; at 50.0 µM),"growth inhibition [5, 7]","growth inhibition [5, 8]",growth inhibition ([5]; at 50.0 µM),"growth inhibition [6, 7]","growth inhibition [6, 8]",growth inhibition ([6]; at 50.0 µM)
N#Cc1ncc(Cl)cc1[N+](=O)[O-],93% (active),98% (active),99.5% (active),80% (active),99% (active),99.7% (active),93% (active),99% (active),99.5% (active),59%,98% (active),99.2% (active),70% (active),98% (active),99.6% (active),75% (active),98% (active),99.5% (active)
COc1cc(O)c2c(c1)C(=O)c1cc3c(c(O)c1C2=O)C(OC1OC(C)C(O)C(O)C1OC)C(OC)C(C)(O)C3=O (configuration not stated),95% (active),99% (active),92.5% (active),35%,99% (active),93.4% (active),35%,99% (active),93.7% (active),12%,99% (active),89.9% (active),15%,99% (active),93.3% (active),58%,99% (active),92.8% (active)
CC(CN(C)C)C(/C=C/c1ccc(Cl)c(Cl)c1)=N\Nc1ccccc1 (configuration not stated),2%,96% (active),54.1%,-3%,98% (active),98.7% (active),3%,99% (active),49.3%,3%,96% (active),47.1%,-1%,91% (active),88.4% (active),9%,96% (active),64.6%
C=CCNC(=S)N/N=C(/c1ccccn1)C(C)C,1%,40%,89.8% (active),-1%,36%,98.5% (active),-2%,80% (active),96.9% (active),-4%,28%,91.3% (active),-2%,41%,96.3% (active),-2%,69%,96% (active)
Cc1c(C(C)(C)C)cc(C(C)(C)C)c(O)c1CN(C)Cc1c(C)c(C(C)(C)C)cc(C(C)(C)C)c1O,-3%,8%,99.5% (active),-8%,3%,99.3% (active),3%,33%,99.6% (active),-6%,-3%,99.5% (active),-3%,13%,99.4% (active),4%,17%,99.5% (active)
CC1CC(N)=NC1C(=O)NCCC#N (configuration not stated),20%,8%,10.9%,27%,8%,3.25%,38%,17%,64.1%,14%,2%,72% (active),25%,-12%,62.6%,30%,11%,66.7%
Oc1cc(Cl)cc2cc(Cl)cnc12,99% (active),99% (active),86.6% (active),96% (active),98% (active),91.2% (active),98% (active),98% (active),84.8% (active),97% (active),96% (active),87.7% (active),98% (active),99% (active),87.8% (active),98% (active),99% (active),82.3% (active)
N#CS/C(C(Cl)=C(Cl)Cl)=C(/Cl)[N+](=O)[O-],99% (active),100% (active),88.8% (active),99% (active),100% (active),92% (active),99% (active),99% (active),85.9% (active),99% (active),99% (active),89.5% (active),99% (active),100% (active),90% (active),99% (active),99% (active),84% (active)
CC1CCCC(C)C1=O (configuration not stated),4%,3%,8.7%,-4%,0%,-12.2%,-7%,3%,-13.4%,3%,7%,13.8%,5%,10%,3%,2%,3%,-4.35%
Nc1ncnc2nc(-c3ccc(C[P+](c4ccccc4)(c4ccccc4)c4ccccc4)cc3)[nH]c12,-6%,77% (active),72% (active),11%,43%,66.2%,0%,78% (active),73.8% (active),-10%,61%,62.6%,11%,61%,54.8%,-6%,83% (active),69.8%
CCC(/C=C/C(C)C1CCC2C3CC=C4C/C(=N/NC(N)=O)CCC4(C)C3CCC12C)C(C)C (configuration not stated),-7%,6%,9.95%,-3%,2%,9.3%,-3%,-5%,50.9%,-7%,-9%,-1.15%,-3%,2%,24.1%,-3%,5%,28.9%
Nc1nc(-c2ccccc2)c(N=Nc2c(Cl)cccc2Cl)s1,-2%,94% (active),96.5% (active),21%,95% (active),90.3% (active),9%,94% (active),55.4%,17%,95% (active),87.7% (active),13%,94% (active),91% (active),17%,94% (active),96.8% (active)
CCCCCC(C)(O)C#CC(C)(O)CCCCC (configuration not stated),2%,99% (active),38.8%,5%,99% (active),4.55%,1%,99% (active),30.7%,5%,98% (active),75.7% (active),3%,96% (active),21.3%,2%,99% (active),26.7%
CC(=O)Nc1nc(Cl)c2ncn(C3CC(OC(=O)c4ccc(C)cc4)C(COC(=O)c4ccc(C)cc4)O3)c2n1 (configuration not stated),-3%,0%,53.1%,0%,6%,27.4%,57%,3%,60.1%,-2%,0%,63.4%,0%,-2%,33.2%,-20%,0%,48.6%
CC(=O)Nc1cccc(Oc2ccc(Br)cc2[N+](=O)[O-])c1,-3%,66%,58.5%,1%,78% (active),10%,9%,94% (active),83.1% (active),0%,47%,24.7%,-1%,63%,42.6%,20%,89% (active),70.5% (active)
CC(C)(C[NH-])C[NH-].[Cl][Pt+2]([Cl])([Cl])[Cl],78% (active),97% (active),82.3% (active),93% (active),99% (active),86.5% (active),95% (active),99% (active),86.5% (active),79% (active),99% (active),87.4% (active),95% (active),99% (active),82.5% (active),90% (active),97% (active),57.5%
Cc1ccc(Cc2nc(=S)[nH][nH]2)cc1,20%,19%,1.6%,-3%,6%,-38.5%,-3%,9%,-2.75%,1%,1%,-9.2%,8%,19%,-6.3%,14%,21%,-34.8%
C=CC(c1ccccc1)[C@@]1(OC(C)=O)C(=O)C(=O)OC1C1COC(C)(C)O1 (some centres not stated),62%,98% (active),86.3% (active),75% (active),98% (active),77.7% (active),65%,100% (active),88.3% (active),30%,94% (active),86.9% (active),84% (active),100% (active),85.1% (active),81% (active),98% (active),90.4% (active)
CS(=O)(=O)Nc1ccc(Nc2c3ccccc3nc3ccccc23)cc1,13%,25%,91.8% (active),-7%,-11%,25.6%,6%,20%,14.3%,-14%,-3%,18.9%,10%,-2%,37.9%,1%,13%,35.1%
